Bioassay records: PubChem, Johns Hopkins Ion Channel Center
TMEM16A act: activators or potentiators of mouse TMEM16A chloride channel | B-score at 10 µM | HEK293 TMEM16A/YFP-H148Q/I152L, iodide quench fluorescence; active compounds read low | hit rate 0.3% among 340,000;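 active means fluorescence-ratio B-score plate-corrected deviation score at least 3 library SD below zero, with starting fluorescence score within 5 deviations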;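 further: channel opened by trigger with iodide after compound preincubation; score built on the fluorescence ratio of max minus min over baseline; more negative score means more quench and so TMEM16A activation or potentiation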
CHT block: human CHT choline transport inhibition. Q9GZV3. CHT-expressing cells, membrane potential dye, choline response; active compounds read low. B-score at 10 µM. hit rate 0.86% among 310,000. AID 488975;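 active means B-score over 3 SD under the library average, and starting fluorescence ratio not unusually high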;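 further: choline stimulus applied at its EC90 after an EC20 pre-addition; B-score computed on integrated fluorescence ratio after choline addition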
Target sequence (Q9GZV3 whole entry, looked up): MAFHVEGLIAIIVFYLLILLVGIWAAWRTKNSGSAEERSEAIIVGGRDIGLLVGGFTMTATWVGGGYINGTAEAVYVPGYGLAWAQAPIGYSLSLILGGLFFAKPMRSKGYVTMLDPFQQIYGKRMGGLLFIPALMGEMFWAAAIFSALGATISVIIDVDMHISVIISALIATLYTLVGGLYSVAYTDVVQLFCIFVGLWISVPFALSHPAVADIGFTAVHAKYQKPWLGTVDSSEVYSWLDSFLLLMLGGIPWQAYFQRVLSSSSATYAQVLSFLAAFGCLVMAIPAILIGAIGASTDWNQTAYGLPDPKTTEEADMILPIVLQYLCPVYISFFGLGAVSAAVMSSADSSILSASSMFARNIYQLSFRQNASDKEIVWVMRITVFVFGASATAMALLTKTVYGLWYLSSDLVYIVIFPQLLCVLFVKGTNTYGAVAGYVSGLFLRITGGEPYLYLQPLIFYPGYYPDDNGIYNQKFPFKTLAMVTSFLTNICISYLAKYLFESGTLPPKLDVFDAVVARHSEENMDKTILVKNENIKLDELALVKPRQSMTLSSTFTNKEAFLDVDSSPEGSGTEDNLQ
TMEM16A inh: blocks the mouse calcium-activated chloride channel TMEM16A; hit rate 1.2% among 310,000; normalized B-score (activity score, 25-100; higher = stronger inhibition) at 10 µM; AID 588511; HEK293 TMEM16A/YFP iodide influx fluorescence, ionomycin; Q8BHY3;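 active means ratio plate-corrected score three or more library SD toward inhibition, starting fluorescence score within five deviations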;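 further: score derived from kinetic fluorescence span divided by baseline fluorescence per well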
CHT PAM: allosteric activators of human choline transporter CHT | CHT-expressing cells, membrane potential dye, choline EC20; active compounds read high; LV-AA mutant CHT in HEK293 cells | B-score at 10 µM | hit rate 0.49% among 310,000 | AID 488977;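 active means initial fluorescence not abnormally high and integrated response B-score, plate-corrected, over 3 SD above library mean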
CHT act confirm: human CHT activation, confirmatory screen. activation, % at 10 µM. hit rate 91% among 2,500. CHT-expressing cells, membrane potential dye fluorescence (FDSS); % of choline EC20–EC90 response window; HEK293 expressing CHT LV-AA mutant; choline added at its EC20. shares compounds with CHT PAM. AID 504833;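 active means primary screen active, with duplicate mean activation above negative control mean plus 3 SD, cut at about 11% in these data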
HEK293 MP dye: counter-screen for CHT activators: effect in parental HEK293 cells; ratio readout change at 10 µM, hits read low; hit rate 62% among 2,500; membrane potential dye fluorescence (FDSS); measured after EC20 choline addition; shares compounds with CHT PAM;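 active means duplicate-averaged ratio beyond 3 SD from buffer wells, up or down, though filed actives are nearly all decreases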
Of the large screens only hits and unclear results are named; the others gave an inactive call (follow-up assays come after a bar, where shown). Hits are enriched below; roughly 2.4% of the tested compounds scored in any of these assays.

CCC1=NN(C(=O)C(=O)Nc2ccc(Br)cc2)C(O)(C(F)(F)F)C1 (stereo unspecified)	none
O=[N+]([O-])c1ccc(-c2csc3[n+]2CCS3)cc1	CHT PAM 8.9 | CHT act confirm 74 | HEK293 MP dye -69
O=c1[nH]cccc1-c1nc2ccccc2[nH]1	none | CHT act confirm 34.4 | HEK293 MP dye -30.3
O=C(C[n+]1cc(-c2ccc(Br)cc2)n2c1CCCCC2)c1ccccc1	none | CHT act confirm 23.4 | HEK293 MP dye inactive
Cc1ccc(-c2c[n+](Cc3cccc(Cl)c3)c3n2CCC3)cc1	CHT PAM 7.96 | CHT act confirm 55.8 | HEK293 MP dye -39.6
Cc1cc(N2CCN(C(=O)Nc3ccc(F)cc3F)CC2)c2ccccc2n1	CHT PAM 6.57 | CHT act confirm 53.0 | HEK293 MP dye -70.6
COC(=O)c1ccc2c(c1)C(C)(C)C(/C=C/c1ccc(OC)c(OC)c1OC)=[N+]2C	CHT PAM 6.48 | CHT act confirm 59.4 | HEK293 MP dye -64.9
COc1ccccc1N1CCN(CC(=O)Nc2ccc(S(=O)(=O)N3CCCCCC3)cc2)CC1	none (no result: CHT block, TMEM16A inh, CHT PAM)
Cc1cccc(OCC(=O)Nc2cc(NC(=O)COc3cccc(C)c3C)cc(C(=O)O)c2)c1C	none
O=C(NC(=S)N1CCCC1)c1ccccc1Cl	none
COC(=O)C1=C(C)NC(=O)/C1=C\c1cc(C)n(-c2ccccc2C)c1C	none
O=C(NCCc1ccccc1)c1nnc(CS(=O)(=O)c2ccccc2)o1	none
CN(C)c1ccc(C(c2ccc(N(C)C)cc2)C(O)c2ccccc2)cc1 (stereo unspecified)	none (no result: CHT block, TMEM16A inh, CHT PAM)
Brc1cnc(N2CCCCC2)nc1N1CCOCC1	none
O=C(N[C@H](C(=O)O)c1ccccc1)C1CCC(Cn2cnc3ccccc3c2=O)CC1 (stereo partly specified)	none
Clc1cccc(C[n+]2cc(-c3ccccc3)n3c2CCC3)c1	CHT PAM 8.82 | CHT act confirm 66.5 | HEK293 MP dye -43.3
N=c1c(C(=O)NC2CCCC2)cc2c(=O)n3ccccc3nc2n1C1CCCCC1	none | CHT act confirm 48 | HEK293 MP dye -35
CC[n+]1c(/C=C/c2cc([N+](=O)[O-])ccc2O)ccc2ccccc21	none | CHT act confirm 17 | HEK293 MP dye -52
CCN1CCN(c2ccc(S(=O)(=O)N3CCOCC3)cc2NC(=O)/C=C/c2ccc([N+](=O)[O-])cc2)CC1	none
CN(C)CCNC(=O)c1onc(CSc2ccncc2)c1C(=O)NCCN(C)C	none | CHT act confirm 50 | HEK293 MP dye -58
O=C(OCCn1c(=S)sc2ccccc21)c1ccccc1	none (no result: CHT block, TMEM16A inh, CHT PAM)
CCCCN(C)CCCN1C(=O)C2C(C(=O)Nc3cccc(OC)c3)C3C=CC2(O3)C1C(=O)NC1CCCCC1C (stereo unspecified)	none
COCCNC(=O)C1CC(c2ccccc2C(F)(F)F)=NO1 (stereo unspecified)	none
Nc1nncn1C(=O)c1ccc(Cl)cc1Cl	none
Cc1cc(NCCN2CCOCC2)n2nc(C)c(-c3ccccc3)c2n1	none
CC(C)(C)n1nnnc1C(c1ccc(C(F)(F)F)cc1)N(Cc1ccc(F)cc1)Cc1ccco1 (stereo unspecified)	CHT PAM 12 | CHT act confirm 31 | HEK293 MP dye inactive
NC(=O)c1nsc(C(=O)N(c2cccc(F)c2)C(C(=O)NCC2CCCO2)c2ccc3ncccc3c2)c1N (stereo unspecified)	none
CCCC(CCC(=O)Nc1cccc([N+](=O)[O-])c1)C(=O)O (stereo unspecified)	none
CN1CCC(NC(=O)NC2CCCCC2)CC1	none
Cc1sc2c3ccsc3ccc2[n+]1C	CHT PAM 10.3 | CHT act confirm 66.2 | HEK293 MP dye inactive
Cc1ccccc1CSc1nnc(NC(=O)C2COc3ccccc3O2)s1 (stereo unspecified)	none
CCOC(=O)/C=C1/SCC(=O)N1CC(=O)c1ccc[nH]1	none (no result: CHT block, TMEM16A inh, CHT PAM)
CC(=O)OCCCn1c(C)[n+](C)c2cc(Cl)c(Cl)cc21	CHT PAM 9.71 | CHT act confirm 67.3 | HEK293 MP dye -61.6
COc1cc(OC)cc(C2=NCCN2)c1	none | CHT act confirm 35 | HEK293 MP dye -43
CCN1CCN(c2nc3c(c(=O)[nH]c(=O)n3C)n2CCCSc2ncccn2)CC1	CHT PAM 7.53 | CHT act confirm 50.1 | HEK293 MP dye -54.9
COc1cc([N+](=O)[O-])ccc1NC(=O)NCc1ccco1	none
CCOC(=O)c1c(C)[n+](-c2ccc(C)cc2)c(CC)c2cc(OC)c(OC)cc12	none | CHT act confirm 49.4 | HEK293 MP dye -35.3
COc1ccc(N(CC(C)C)S(=O)(=O)c2nnc(NC(=O)c3ccco3)s2)cc1	none
CC(C(=O)OCc1nnc(-c2ccccc2)o1)N1C(=O)c2ccccc2C1=O (stereo unspecified)	none
Cn1cccc1/C=N/NC(=O)c1cccc(OC(F)(F)C(F)F)c1	none
Cc1nnc(NCc2ccncc2)c2ccccc12	CHT PAM 7.07 | CHT act confirm 56.1 | HEK293 MP dye -46.4
Cc1cccc2cc3c(N)c(C(=O)N4CCc5ccccc54)sc3nc12	none | CHT act confirm 26 | HEK293 MP dye inactive
Cc1cc(C[n+]2ccccc2)c2nsnc2c1	CHT PAM 10 | CHT act confirm 45 | HEK293 MP dye -72
CCCCCCSc1ccc([C@H]2N[C@@](CC(C)C)(C(=O)OC)[C@H]3C(=O)N(C)C(=O)[C@@H]23)cc1OC	CHT PAM 7.2 | CHT act confirm 18.1 | HEK293 MP dye inactive
Cc1ccc(C)c(N2CCN(C3CCCCC3NS(=O)(=O)c3ccccc3)CC2)c1 (stereo unspecified)	TMEM16A act -6.2, CHT PAM 6.3 | CHT act confirm 16 | HEK293 MP dye inactive
COCCN1Cc2cccc(C(=O)Nc3cccnc3)c2C1=O	CHT PAM 6.5 | CHT act confirm 40 | HEK293 MP dye -41
c1ccc2c(c1)CC1(CCCC1)N=C2N1CCOCC1	none
O=C(COC(=O)c1c2c(nc3ccccc13)CCCCC2)NCc1ccc2c(c1)OCO2	CHT PAM 8.7 | CHT act confirm 36 | HEK293 MP dye inactive
Cc1ccc(-c2csc3ncnc(N4CCN(Cc5ccccc5)CC4)c23)cc1	none
CCOC(=O)C1(Cc2ccccc2)CCN(CC2CC=CCC2)CC1 (stereo unspecified)	none | CHT act confirm inactive | HEK293 MP dye inactive
N/C(Cc1nc(-c2ccc(Cl)cc2)cs1)=N/O	none
COc1c(F)c(F)cc2c(=O)c(C(=O)O)cn(C3CC3)c12	none
O=C(O)c1ccc(N/N=C/C=C/c2ccc([N+](=O)[O-])o2)cc1	none
CC1=NN(C(N)=S)C(=O)C1N=Nc1c(C)n(C)n(-c2ccccc2)c1=O (stereo unspecified)	none
O=C(Nc1cccc(O)c1)c1ccccc1[N+](=O)[O-]	none
Cc1ccc(-c2c[n+](Cc3ccc(Cl)cc3)c3n2CCC3)cc1	none
